What was measured:
Test in all cases: log2 ratio of Biotin-Ahx-Ub-VS probe labelling (fragment/DMSO); higher = less target engagement (more negative = stronger competition), active = hit call of the paper (q ≤ 0.05, log2 ratio ≤ -1)
Settings in all cases: compound concentration: 200 uM; treatment time: 3 h
ALG13 = target: T1, ALG13 (UniProt Q9NP73)
T1 sequence (whole entry): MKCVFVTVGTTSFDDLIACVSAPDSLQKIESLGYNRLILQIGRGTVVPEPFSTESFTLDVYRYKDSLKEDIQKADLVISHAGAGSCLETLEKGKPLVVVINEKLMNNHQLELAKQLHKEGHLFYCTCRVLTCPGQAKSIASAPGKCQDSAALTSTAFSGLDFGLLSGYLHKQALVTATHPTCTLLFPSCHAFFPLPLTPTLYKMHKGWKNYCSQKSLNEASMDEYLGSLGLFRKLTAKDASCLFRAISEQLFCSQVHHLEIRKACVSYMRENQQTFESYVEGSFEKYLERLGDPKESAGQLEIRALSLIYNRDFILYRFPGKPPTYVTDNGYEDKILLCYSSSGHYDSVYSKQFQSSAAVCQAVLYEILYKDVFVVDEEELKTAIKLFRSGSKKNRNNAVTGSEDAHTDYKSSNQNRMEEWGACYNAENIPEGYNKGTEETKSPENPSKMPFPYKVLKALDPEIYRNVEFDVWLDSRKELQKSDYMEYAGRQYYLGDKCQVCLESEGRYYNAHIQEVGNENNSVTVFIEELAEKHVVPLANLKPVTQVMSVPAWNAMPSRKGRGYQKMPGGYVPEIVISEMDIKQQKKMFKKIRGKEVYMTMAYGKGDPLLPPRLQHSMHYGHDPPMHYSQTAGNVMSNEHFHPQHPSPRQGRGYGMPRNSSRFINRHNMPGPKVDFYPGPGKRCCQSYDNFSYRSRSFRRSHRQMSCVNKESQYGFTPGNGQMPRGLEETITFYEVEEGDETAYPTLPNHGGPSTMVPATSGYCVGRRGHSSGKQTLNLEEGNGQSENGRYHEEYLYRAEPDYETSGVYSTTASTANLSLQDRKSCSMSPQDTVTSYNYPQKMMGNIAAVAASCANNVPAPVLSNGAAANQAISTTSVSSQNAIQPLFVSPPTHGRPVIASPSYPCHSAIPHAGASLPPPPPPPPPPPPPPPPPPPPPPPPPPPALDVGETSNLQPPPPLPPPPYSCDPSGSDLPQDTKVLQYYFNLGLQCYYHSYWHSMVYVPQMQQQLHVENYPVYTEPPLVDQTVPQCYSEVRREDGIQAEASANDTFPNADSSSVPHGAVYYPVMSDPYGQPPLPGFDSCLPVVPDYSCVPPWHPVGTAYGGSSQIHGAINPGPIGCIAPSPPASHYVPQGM
Summary of the method: (§1)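 HEK293T lysate (495 µg per sample, in Tris/CHAPS/IGEPAL buffer with protease inhibitors) was exposed in triplicate for 3 h to fragment at 200 µM or to vehicle, then to Biotin-Ahx-Ub-VS at 0.5 µM final for 1 h. Labelled DUBs were enriched on NeutrAvidin, digested with LysC and trypsin, and analysed by diaPASEF LC-MS/MS. Spectronaut label-free quantities were normalised to the global median, and values are average log2 ratios of fragment over vehicle from an unpaired t-test. Only proteins with ≥2 unique peptides were used.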

ATXN3 = ATXN3 (UniProt P54252)
ATXN3, sequence (P54252 whole entry): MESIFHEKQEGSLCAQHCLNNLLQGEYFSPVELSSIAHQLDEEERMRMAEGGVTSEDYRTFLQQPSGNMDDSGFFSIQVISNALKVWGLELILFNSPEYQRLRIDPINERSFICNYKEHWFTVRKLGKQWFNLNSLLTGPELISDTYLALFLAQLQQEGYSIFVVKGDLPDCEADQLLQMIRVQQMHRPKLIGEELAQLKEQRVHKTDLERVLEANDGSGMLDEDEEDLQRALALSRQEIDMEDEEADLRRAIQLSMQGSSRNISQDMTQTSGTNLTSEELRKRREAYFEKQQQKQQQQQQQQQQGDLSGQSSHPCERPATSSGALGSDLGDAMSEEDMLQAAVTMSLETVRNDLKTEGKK
Summary of the method: as §1

BAP1 = target: T2, BAP1 (UniProt Q92560)
T2 sequence (whole entry): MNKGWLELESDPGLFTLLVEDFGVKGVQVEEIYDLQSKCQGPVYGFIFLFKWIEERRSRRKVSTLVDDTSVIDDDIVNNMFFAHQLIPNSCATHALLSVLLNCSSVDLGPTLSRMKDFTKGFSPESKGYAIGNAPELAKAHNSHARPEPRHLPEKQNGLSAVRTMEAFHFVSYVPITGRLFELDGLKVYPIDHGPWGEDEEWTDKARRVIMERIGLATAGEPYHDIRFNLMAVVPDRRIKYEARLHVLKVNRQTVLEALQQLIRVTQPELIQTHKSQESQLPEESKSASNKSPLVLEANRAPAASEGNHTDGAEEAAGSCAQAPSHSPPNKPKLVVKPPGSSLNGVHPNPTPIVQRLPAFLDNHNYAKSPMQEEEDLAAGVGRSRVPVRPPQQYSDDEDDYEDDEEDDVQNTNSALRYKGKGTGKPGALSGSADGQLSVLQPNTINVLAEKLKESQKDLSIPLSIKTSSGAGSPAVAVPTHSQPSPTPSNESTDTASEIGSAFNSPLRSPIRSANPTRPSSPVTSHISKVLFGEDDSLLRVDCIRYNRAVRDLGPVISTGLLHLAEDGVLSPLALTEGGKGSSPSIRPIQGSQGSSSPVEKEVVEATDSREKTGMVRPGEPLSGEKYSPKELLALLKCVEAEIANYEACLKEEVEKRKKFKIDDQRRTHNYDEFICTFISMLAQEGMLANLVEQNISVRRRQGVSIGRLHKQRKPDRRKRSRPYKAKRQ
Summary of the method: as §1

EIF3F = EIF3F (UniProt O00303)
EIF3F, sequence (O00303 whole entry): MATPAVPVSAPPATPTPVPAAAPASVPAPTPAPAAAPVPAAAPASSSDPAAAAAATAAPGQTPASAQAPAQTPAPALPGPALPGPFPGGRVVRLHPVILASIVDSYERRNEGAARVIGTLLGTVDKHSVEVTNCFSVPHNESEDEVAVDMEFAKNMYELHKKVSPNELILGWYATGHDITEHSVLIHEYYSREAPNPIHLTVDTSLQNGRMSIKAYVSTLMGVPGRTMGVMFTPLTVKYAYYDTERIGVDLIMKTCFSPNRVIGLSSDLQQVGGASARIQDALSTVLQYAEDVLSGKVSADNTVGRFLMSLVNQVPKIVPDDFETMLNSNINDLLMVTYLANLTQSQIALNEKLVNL
Summary of the method: as §1

EIF3H = EIF3H (UniProt O15372)
EIF3H, sequence (O15372 whole entry): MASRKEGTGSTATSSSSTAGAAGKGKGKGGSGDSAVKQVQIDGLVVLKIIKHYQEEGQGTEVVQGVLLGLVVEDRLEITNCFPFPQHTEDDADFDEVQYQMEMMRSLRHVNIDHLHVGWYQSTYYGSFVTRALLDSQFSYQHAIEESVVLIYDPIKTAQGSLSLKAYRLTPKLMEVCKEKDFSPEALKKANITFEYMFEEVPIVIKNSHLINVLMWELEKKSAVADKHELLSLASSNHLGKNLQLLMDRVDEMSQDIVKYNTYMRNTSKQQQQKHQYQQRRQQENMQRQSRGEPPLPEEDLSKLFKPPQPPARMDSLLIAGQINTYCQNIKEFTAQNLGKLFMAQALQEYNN
Summary of the method: as §1

FAM105A = target: T3, FAM105A (UniProt Q9NUU6)
T3 sequence (whole entry): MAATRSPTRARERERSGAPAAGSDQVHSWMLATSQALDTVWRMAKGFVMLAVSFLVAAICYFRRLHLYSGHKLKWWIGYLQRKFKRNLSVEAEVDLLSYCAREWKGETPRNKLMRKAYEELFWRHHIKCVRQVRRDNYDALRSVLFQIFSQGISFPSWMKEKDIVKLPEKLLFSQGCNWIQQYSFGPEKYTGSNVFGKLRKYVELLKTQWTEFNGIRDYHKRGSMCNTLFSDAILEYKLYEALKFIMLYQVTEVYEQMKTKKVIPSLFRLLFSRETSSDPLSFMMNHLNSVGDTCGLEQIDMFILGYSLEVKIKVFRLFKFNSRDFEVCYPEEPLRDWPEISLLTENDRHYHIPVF
Summary of the method: as §1

OTUB1 = OTUB1 (UniProt Q96FW1)
OTUB1, sequence (Q96FW1 whole entry): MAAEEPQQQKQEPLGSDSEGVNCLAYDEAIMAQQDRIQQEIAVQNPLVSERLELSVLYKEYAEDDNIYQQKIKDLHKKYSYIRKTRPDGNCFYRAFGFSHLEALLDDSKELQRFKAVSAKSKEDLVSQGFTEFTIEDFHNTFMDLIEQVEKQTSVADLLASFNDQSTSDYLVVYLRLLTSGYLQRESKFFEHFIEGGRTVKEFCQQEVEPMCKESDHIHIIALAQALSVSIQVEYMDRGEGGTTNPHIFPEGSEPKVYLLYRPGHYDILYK
Summary of the method: as §1

OTUD4 = target: T4, OTUD4 (UniProt Q01804)
T4 sequence (whole entry): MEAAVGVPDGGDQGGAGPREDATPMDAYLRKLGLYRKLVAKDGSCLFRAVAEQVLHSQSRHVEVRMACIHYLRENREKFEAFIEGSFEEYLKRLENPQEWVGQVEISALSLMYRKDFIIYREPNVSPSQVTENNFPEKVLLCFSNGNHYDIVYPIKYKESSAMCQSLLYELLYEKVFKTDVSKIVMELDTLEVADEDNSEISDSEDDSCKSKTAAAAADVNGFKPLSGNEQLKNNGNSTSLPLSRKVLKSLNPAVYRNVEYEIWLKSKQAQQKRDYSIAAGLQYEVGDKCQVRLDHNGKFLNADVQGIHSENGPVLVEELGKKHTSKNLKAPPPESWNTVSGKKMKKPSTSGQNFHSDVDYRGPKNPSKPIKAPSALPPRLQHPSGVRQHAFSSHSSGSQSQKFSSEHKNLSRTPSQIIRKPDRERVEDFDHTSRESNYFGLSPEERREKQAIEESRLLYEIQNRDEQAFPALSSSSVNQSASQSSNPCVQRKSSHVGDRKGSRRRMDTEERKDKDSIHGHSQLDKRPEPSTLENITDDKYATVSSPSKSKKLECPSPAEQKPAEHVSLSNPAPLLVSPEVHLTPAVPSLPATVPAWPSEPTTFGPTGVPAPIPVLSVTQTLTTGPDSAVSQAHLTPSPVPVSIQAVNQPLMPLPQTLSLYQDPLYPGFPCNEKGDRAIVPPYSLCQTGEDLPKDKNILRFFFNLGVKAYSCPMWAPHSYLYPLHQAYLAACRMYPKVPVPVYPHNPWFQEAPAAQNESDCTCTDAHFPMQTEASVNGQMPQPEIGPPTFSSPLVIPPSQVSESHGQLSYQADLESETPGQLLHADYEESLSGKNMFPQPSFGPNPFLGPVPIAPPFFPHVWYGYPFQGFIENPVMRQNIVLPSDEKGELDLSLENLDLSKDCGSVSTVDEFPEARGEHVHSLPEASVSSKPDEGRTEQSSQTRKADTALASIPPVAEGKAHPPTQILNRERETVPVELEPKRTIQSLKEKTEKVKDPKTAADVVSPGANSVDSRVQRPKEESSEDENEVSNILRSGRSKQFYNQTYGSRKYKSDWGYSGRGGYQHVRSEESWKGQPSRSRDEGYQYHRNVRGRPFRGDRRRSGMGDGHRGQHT
Summary of the method: as §1

OTUD5 = target: T5, OTUD5 (UniProt Q96G74)
T5 sequence (whole entry): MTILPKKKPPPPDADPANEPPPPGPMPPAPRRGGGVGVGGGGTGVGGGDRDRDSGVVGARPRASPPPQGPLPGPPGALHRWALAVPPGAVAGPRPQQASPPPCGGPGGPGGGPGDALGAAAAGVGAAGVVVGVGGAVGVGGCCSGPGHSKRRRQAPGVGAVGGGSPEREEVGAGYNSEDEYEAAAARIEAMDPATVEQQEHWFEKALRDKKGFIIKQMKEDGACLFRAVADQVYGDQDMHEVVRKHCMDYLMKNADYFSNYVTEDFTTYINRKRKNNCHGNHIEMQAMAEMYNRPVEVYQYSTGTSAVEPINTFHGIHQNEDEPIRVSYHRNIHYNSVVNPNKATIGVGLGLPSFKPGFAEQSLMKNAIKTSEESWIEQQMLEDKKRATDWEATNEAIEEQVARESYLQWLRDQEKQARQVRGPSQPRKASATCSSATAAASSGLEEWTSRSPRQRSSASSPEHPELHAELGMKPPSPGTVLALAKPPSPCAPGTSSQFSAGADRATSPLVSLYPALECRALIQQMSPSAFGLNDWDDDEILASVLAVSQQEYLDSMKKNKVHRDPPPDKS
Summary of the method: as §1

Measured: log2 ratio of Biotin-Ahx-Ub-VS probe labelling

Cc1nnc(C(NC(=O)CCl)c2ccccc2)n1C (centres undefined)
inactive: ALG13 -0.558 | ATXN3 0.355 | BAP1 0.428 | EIF3F 0.534 | EIF3H 0.24 | FAM105A 0.549 | OTUB1 -0.00852 | OTUD4 0.483 | OTUD5 0.385
